# Bioassay records as filed in PubChem BioAssay.
# This is a sample that favours compounds with a hit; in the whole collection about 1.4% have one here.
# ZTA counter – counter-screen for EBNA-1 inhibitors: inhibitors of Epstein-Barr virus ZTA | P03206 | ZTA-DNA binding, fluorescence polarization | inhibition, % at 11 µM | 320,000 tested, 0.15% active | AID 2234; in the data active means inhibition above about 33%
# Target sequence (P03206 whole entry, looked up): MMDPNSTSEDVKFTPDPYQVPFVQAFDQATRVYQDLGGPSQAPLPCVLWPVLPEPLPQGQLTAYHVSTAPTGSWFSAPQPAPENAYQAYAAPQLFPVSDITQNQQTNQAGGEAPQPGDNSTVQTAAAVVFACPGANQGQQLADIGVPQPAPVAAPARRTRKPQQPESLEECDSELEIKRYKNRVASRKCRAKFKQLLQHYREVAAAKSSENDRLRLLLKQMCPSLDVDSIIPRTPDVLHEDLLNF
# LYPLA2 counter – LYPLA2 inhibitors, primary screen, counter-screen for PME1 inhibitor project, biochemical, fluorescence polarization, FP-Rh probe ABPP | Acyl-protein thioesterase 2 (Homo sapiens), O95372 | recombinant LYPLA2 | inhibition, % at 5.9 µM | 320,000 tested, 0.38% active | AID 2177, 2009;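 active means inhibition above the screen-wide mean plus 3 SD, limit set per campaign, cut at about 26% in these data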;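 further: 0% = LYPLA2 with DMSO and 100% = wells lacking LYPLA2 enzyme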
# LYPLA1 inh – LYPLA1 inhibitors, primary screen, counter-screen for PME1 inhibitor project, biochemical, fluorescence polarization, FP-Rh probe ABPP | Acyl-protein thioesterase 1 (Homo sapiens), O75608 | recombinant LYPLA1 | inhibition, % at 5.9 µM | 320,000 tested, 0.16% active;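 active means inhibition above the mean of all tested compounds plus 3 SD, set per campaign, cut at about 14% in these data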;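 further: inhibitors block serine hydrolase probe labeling of LYPLA1 so polarization falls; 0% = enzyme with DMSO and 100% = wells lacking LYPLA1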
# EBNA-1 inhibitor – EBNA-1 DNA-binding inhibitors, primary screen, biochemical, fluorescence polarization | inhibition, % at 14.8 µM | 300,000 tested, 0.34% active; in the data active means inhibition above about 28%
# LANA-H2A inh – blockers of LANA interaction with H2A/H2B – biochemical, FP readout, HTS, primary screen; Protein LANA1 (Human herpesvirus 8 type P (isolate GK18)), Q9QR71; cell-free LANA-H2A/H2B peptide, fluorescence polarization; inhibition, % (no concentration beside the values); 320,000 tested, 0.6% active; AID 2629, 2010; in the data active means inhibition mostly above about 10%, no sharp cut-off; inactive means mostly below about 6.7%
# LYPLA1 conf – LYPLA1 inhibitors, retest, confirmation, counter-screen for PME1 inhibitor project, biochemical, fluorescence polarization, FP-Rh probe ABPP. recombinant LYPLA1. AID 2233, 2010. inhibition, % at 5.9 µM. shares compounds with LYPLA1 inh. 480 tested, 69% active;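 active means mean inhibition across replicates above the hit cutoff set in the primary screen, cut at about 15% in these data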;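 further: loss of FP-Rh probe labeling of LYPLA1 seen as lower polarization; 0% = LYPLA1 with DMSO and 100% = wells lacking LYPLA1 enzyme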
# LYPLA2 confirm – LYPLA2 inhibitors, retest, confirmation, counter-screen for PME1 inhibitor project, biochemical, fluorescence polarization, FP-Rh probe ABPP. shares compounds with LYPLA2 counter. recombinant LYPLA2. inhibition, % at 5.9 µM. 1,100 tested, 72% active;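 active means mean inhibition across replicates above the hit cutoff set in the primary screen, cut at about 26% in these data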;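 further: blocked labeling of the enzyme by serine hydrolase FP-Rh probe lowers polarization; 0% = enzyme with DMSO and 100% = wells lacking LYPLA2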
# Numbers without * were called inactive; . = not tested or not shown.
SMILES,ZTA counter,LYPLA2 counter,LYPLA1 inh,EBNA-1 inhibitor,LANA-H2A inh,LYPLA1 conf,LYPLA2 confirm
COC(=O)c1c(NC(=O)C(=O)N2CCOCC2)sc2c1CCCC2,9,3,3,10,0,.,.
Nc1ccc(C(=O)N/N=C\c2ccc(OC(=O)c3ccccc3Cl)cc2)cc1,7,-1,-5,-7,0,.,.
CCN1/C(=C/C=C/C=C/c2sc3ccccc3[n+]2CC)Sc2ccccc21,.,-210,-98,.,3,.,.
O=C(c1ccc(F)cc1)C1CCN(CCn2c(=O)[nH]c3ccccc3c2=O)CC1,-2,33*,8,-2,-1,.,36*
COc1ccc(-n2nc(C(=O)NCC(=O)N3CCN(Cc4ccccc4)CC3)c3ccccc3c2=O)cc1,-11,69*,43*,-15,-3,47*,67*
O=c1[nH]c(CN2CCN(C/C=C/c3ccccc3)CC2)nc2cc(Cl)ccc12,-20,32*,34*,-2,9,41*,31*
Cc1nn(-c2ccccc2)c(N2CCCC2)c1/C=N/Nc1ccc(S(N)(=O)=O)cc1[N+](=O)[O-],8,10,20*,-13,4,42*,.
CCCCSCCCNC(=O)CCCN1C(=O)c2ccccc2Sc2ncccc21,19,11,0,3,-4,.,.
CC1(c2ccc(NC(=O)c3ccccc3F)cc2)CC1(Cl)Cl (stereo unspecified),16,-2,0,9,-3,.,.
COc1ccc(N2CCN(C(=O)CNC(=O)c3cn(-c4ccccc4OC)c(=O)c4ccccc34)CC2)cc1,-4,76*,15*,-8,-2,26*,81*
Cc1ccc2nc(NCc3ccccc3)c(C=NCc3cccnc3)c(=O)n2c1,17,12,1,-8,-5,.,.
CCOC(=O)CCc1c(C)nc(SCc2ccc(C(=O)O)cc2)c(C#N)c1C,7,43*,20*,-1,-6,39*,59*
O=C(Nc1ccc(-n2cnnn2)cc1)C1CCCN1C(=O)NC1CCCCC1 (stereo unspecified),-4,-8,-2,-1,-3,.,.
CC(C)(C)c1ccc(-c2nc3n(c(=O)c2C#N)CCS3)cc1,-12,8,4,-3,-2,.,.
CCCCCC1CC(CC(=O)Nc2ccc([N+](=O)[O-])cc2)OC1=O (stereo unspecified),10,35*,3,5,1,.,37*
CC[C@H](C)[C@H]1O[C@]2(CC[C@@H]1C)C[C@@H]1C[C@@H](CC=C(C)[C@@H](O[C@H]3C[C@H](OC)[C@@H](O[C@H]4C[C@H](OC)[C@@H](O)[C@H](C)O4)[C@H](C)O3)[C@@H](C)C=CC=C3CO[C@@H]4[C@H](O)C(C)=C[C@@H](C(=O)O1)[C@]34O)O2,-14,4,-1,-7,3,.,.
CNc1ccc(/C=C(\CCC(=O)O)c2nc3ccccc3s2)cc1[N+](=O)[O-],-24,11,16*,-5,3,22*,.
CCC(C)NCCOc1ccc(C(C)(C)c2ccccc2)cc1 (stereo unspecified),-2,-7,-3,2,14*,.,.
N#Cc1c(NC(=O)CSc2nc(N)cc(=O)[nH]2)sc2c1CCCC2,-4,14,46*,1,0,47*,.
CCOC(=O)C1CCN(CC(=O)c2c(C)n(C)c3ccc(OC)cc23)CC1,1,3,1,5,2,.,.
O=C(O/N=C\c1ccc(N2CCCCC2)c([N+](=O)[O-])c1)c1cccc(C(F)(F)F)c1,18,9,0,13,3,.,.
COc1ccc(C(=O)NC(=S)Nc2ccc(N3CCOCC3)c(Cl)c2)cc1[N+](=O)[O-],-7,60*,50*,4,-3,54*,61*
CCN(CC)c1ccc(C(=O)n2cnc3ccccc32)cc1,-1,65*,21*,0,2,39*,70*
CC(Sc1nnc(CC(=O)Nc2ccccc2F)n1C)C(=O)Nc1nccs1 (stereo unspecified),3,1,2,0,3,.,.
COC(=O)C1=C(C)N(c2ccccc2)C(=S)NC1c1ccccc1C(F)(F)F (stereo unspecified),20,-8,-5,1,2,.,.
